Measured values from the supplement of paper PMC3334620.
Over roughly 33,000 sequences, “E-score (-0.5 to 0.5)” has its median near -0.016; the highest 2% begin near 0.3. The sample holds the highest values, similar sequences and a random draw of the others, so the mix is not that of the screen.

The sequences below were run against T1, Yer184c (UniProt P39961) (assay: PBM E-score (8-mer binding enrichment) (E-score (-0.5 to 0.5)); higher = stronger / more preferred TF binding). Conditions: protein concentration: 100 nM; construct: GST-full length.
T1 sequence: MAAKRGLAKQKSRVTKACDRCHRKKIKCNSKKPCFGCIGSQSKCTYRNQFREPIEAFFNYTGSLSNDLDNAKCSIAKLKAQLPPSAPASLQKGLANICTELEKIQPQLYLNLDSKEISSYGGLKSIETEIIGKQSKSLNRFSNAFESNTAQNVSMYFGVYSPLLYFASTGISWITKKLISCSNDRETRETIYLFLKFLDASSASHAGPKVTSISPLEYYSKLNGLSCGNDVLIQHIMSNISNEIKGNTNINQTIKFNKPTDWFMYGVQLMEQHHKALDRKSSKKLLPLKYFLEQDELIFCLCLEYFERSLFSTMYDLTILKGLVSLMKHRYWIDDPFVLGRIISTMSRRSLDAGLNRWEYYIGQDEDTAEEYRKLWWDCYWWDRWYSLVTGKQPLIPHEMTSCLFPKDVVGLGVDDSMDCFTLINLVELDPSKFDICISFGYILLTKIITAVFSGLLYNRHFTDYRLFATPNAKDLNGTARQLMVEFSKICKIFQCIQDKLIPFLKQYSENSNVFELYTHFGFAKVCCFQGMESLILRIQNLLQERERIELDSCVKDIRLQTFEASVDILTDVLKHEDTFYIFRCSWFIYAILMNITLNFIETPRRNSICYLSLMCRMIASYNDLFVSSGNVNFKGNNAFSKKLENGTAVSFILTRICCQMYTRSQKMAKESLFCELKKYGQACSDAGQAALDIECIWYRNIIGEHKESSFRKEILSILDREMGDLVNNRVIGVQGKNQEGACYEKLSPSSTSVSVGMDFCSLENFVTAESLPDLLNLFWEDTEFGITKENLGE
Summary of the method: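 PURExpress in vitro transcription/translation supplied GST-tagged yeast transcription factors, either full-length or DNA-binding domain. Applied at about 100-200 nM to universal all-10-mer Agilent arrays double-stranded by primer extension, the bound protein was detected with fluorescent anti-GST. E-scores, modified Wilcoxon-Mann-Whitney statistics, were given by the Universal PBM Analysis Suite to ungapped eight-base words pooled with their reverse complements after masliner normalisation.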

Sequence	PBM E-score
CGCCGGAA	0.368
CGCAAGTA	0.0344
CGCGGGGA	0.125
CGAACCCA	-0.0147
AATCGGAC	0.152
AACGGTTA	0.0289
CAACCGGG	0.14
AGTGCCGA	0.333
ATTATCCC	0.0672
TATCCGCA	0.293
ATTAAAAC	0.286
AGCGGAAA	0.27
ATTCTGCA	0.124
GCCGCCGA	0.264
TCATCCGA	0.34
ATAGCCGC	0.0602
ATTTCTCG	0.308
TTAATTAA	-0.041
ATGTGTCG	-0.0246
AGGCATAT	0.0107
AAGAAACC	0.129
CCCGGAAC	0.298
GAAGTAAC	0.0995

Sequence	PBM E-score
CTACGGAA	0.205
GTCACTTA	0.122
CGCTGCAA	0.0112
CCGCGGCC	0.374
AATTAATA	0.407
CGGTAAAA	0.305
AGACTAAG	-0.0179
ATTTATCC	0.314
AGAAAACC	0.0683
CCGGACAC	0.286
ATGCCAGA	0.0873
GCCGCGAA	-0.0654
AATTTCCG	0.406
CGGATAAG	0.217
CTAGTGAG	-0.0187
CATCTCCG	0.37
ACCCGAAA	0.169
CGCCGGGC	0.286
ATAGCTGC	0.0565
CAGAGCAA	0.108
GCCGTTAC	0.119
ACGGCCCG	0.146
ATTCGGTC	0.244

Sequence	PBM E-score
CAAAAGGG	-0.101
AACTCGAT	0.12
GTCTGGCA	-0.16
ACTCGGCT	0.209
ATTTCCGA	0.359
ACGCCAGA	-0.132
GCCCTTCA	-0.0881
TATAAAAA	0.373
ACCTAGTC	-0.244
GCTAACCA	-0.0625
ATGTCCGA	0.231
ACGGAAAC	0.306
GCCGGCAC	0.422
AACGGAAA	0.408
AATACCGG	0.336
TCCGTAAA	0.303
CGGTAGTA	0.0519
GTCGGCTA	0.153
ACCCGGAT	0.185
AAATTCCG	0.384
GTACGAGA	-0.1
ATTTTCCC	0.00872
TCTCAAGA	-0.0209

Sequence	PBM E-score
CGGAAATA	0.424
CGCTTATA	0.0756
AGAAGCTC	0.0486
ACCGGCAA	0.222
CCGGCTCG	0.339
ACGGTCCG	0.161
AGGAAATC	0.0763
AAAGTTAT	0.134
CGGTGGTC	-0.0197
AAACCGCC	0.147
CCGGATAG	0.342
CGCGCCGA	0.256
GGCCTCCA	-0.0306
AGCGGATC	0.204
CGATCGGA	0.142
CATCTCGG	0.272
CTTCCGCA	0.068
AACCTAAG	-0.181
CTTGGATC	-0.0713
GTTTCAGA	0.0364
GGAGTTGA	0.0129
GATCAATA	0.164
AACATGGC	-0.317

Sequence	PBM E-score
TCCGAAAA	0.264
CCTTGCCA	-0.0398
AGGAATTG	-0.0124
CTCCCACA	-0.184
AACGGATT	0.343
CCCGGAGA	0.222
CTGGATTC	0.00297
AGTCTAGG	-0.144
GACTTCCC	-0.0878
GTTTGCTA	0.0684
ATTTGGCA	0.0517
ACTGGCAA	-0.0748
GGTATAAA	0.16
CCACGGAC	-0.00729
AATGCCGG	0.35
GATGTTCC	0.239
ATTCCATA	0.147
GGCCGATA	0.264
ACTCGGCA	0.299
CCCCAGGA	-0.372
ACTTCACC	0.18
